ERa SRC1 pot: ER-alpha (human) coactivator binding potentiation; P03372; TR-FRET ERalpha-LBD/SRC-Cy5 coactivator binding, 2 h; 100 = basal binding, no effect; coactivator binding (% of control), % at 25.6 µM; 86,000 compounds, 1.3% hits; AID 639; in the data active = activity above about 200%;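 note: binding measured in presence of low estradiol as agonist stimulus; 0% = peptide alone without receptor and 100% = receptor with peptide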
Smad3 FoxH1 inh: Smad3 (human) transcription factor binding inhibition | inhibition, % at 25 µM | 88,000 compounds, 0.29% hits | P84022 | AID 630 | TR-FRET Smad3/Dy647-FoxH1 peptide binding, europium anti-His;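 active = compounds that reduce the energy-transfer binding signal between the protein and its labelled peptide by more than half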;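 note: 0% = Smad3 plus labelled peptide maximal FRET and 100% = peptide-only background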
ERa SRC1 inh: blocks coactivator binding to human estrogen receptor alpha; TR-FRET ER-alpha LBD / SRC-1 peptide, estradiol-bound; inhibition, % at 25.6 µM; AID 629; 86,000 compounds, 1.7% hits; in the data active = inhibition above about 50%;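 note: 0% = receptor plus peptide control and 100% = peptide only without receptor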
ERb SRC1 inh: ER-beta (human) coactivator binding inhibition | Q92731 | TR-FRET ER-beta LBD / SRC1-Cy5 peptide binding; receptor agonist-loaded with 1 µM estradiol | inhibition, % at 25.6 µM | 86,000 compounds, 1.3% hits | AID 633;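 active = compounds whose percent inhibition of the receptor-coactivator binding signal exceeds about 50% in the single-dose screen, limit read from the data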;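 note: 0% = receptor plus peptide wells without compound and 100% = peptide-only wells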
Target sequence (Q92731 whole entry, looked up, the tested form may be a part): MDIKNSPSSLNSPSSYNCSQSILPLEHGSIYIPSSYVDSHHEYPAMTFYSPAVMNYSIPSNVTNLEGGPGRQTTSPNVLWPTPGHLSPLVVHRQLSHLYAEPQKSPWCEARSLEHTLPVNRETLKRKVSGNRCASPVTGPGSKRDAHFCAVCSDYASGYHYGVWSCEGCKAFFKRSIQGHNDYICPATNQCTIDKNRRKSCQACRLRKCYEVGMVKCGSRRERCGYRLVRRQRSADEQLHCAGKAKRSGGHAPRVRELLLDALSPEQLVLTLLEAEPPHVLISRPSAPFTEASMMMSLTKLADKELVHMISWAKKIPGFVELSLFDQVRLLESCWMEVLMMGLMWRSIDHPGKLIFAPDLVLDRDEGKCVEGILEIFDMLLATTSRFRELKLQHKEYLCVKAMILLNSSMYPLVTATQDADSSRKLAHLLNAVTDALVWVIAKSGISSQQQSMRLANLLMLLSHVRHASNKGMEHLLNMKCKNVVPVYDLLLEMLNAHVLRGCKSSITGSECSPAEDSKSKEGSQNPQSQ
Active calls of the source: *; . = no result given; [ ] = another dose, or the depositor's remark. Rows were chosen to be rich in hits. Some 3.7% of all compounds tested hit in one or more screens of this group.

SMILES	ERa SRC1 pot	Smad3 FoxH1 inh	ERa SRC1 inh	ERb SRC1 inh
Cc1cccc(OCC(=O)Nc2ccc(N3CCCC3)cc2)c1C	6.3	-2.6	95.3*[fluorescence artefact?]	59.3*[fluorescence artefact?]
CCc1ccccc1NC(=O)/C(=C/c1ccco1)c1ccccc1	82.1	80.7*[fluorescence artefact?]	4.7	-1.8
COc1ccc(S(=O)(=O)Cc2ccc(C(=O)N3CCCC3)o2)cc1	117.8	2.2	-2.6	-4.0
COc1cc(CN2CCCCC2)cc2cc(C(=O)O)c(=O)oc12	.	14.1	.	.
c1cncc(-c2nc(NCc3ccco3)c3ccccc3n2)c1	98.9	3.2	-52.7	4.8
O=C(CN1CCCc2ccccc21)NC(=O)NCc1ccco1	75.1	-3.1	32.5	29.5
CC(=NC1CCCCC1)c1ccccc1O	.	15.8	.	.
O=C(CSc1nc2c(c(C(F)(F)F)n1)CCc1ccccc1-2)NCc1ccc(F)cc1	229.2*	-76.6	3.6	16.7
Cc1ccc(-c2csc3nnc(SCc4csc(C)n4)n23)cc1	365.5*[fluorescence artefact?]	9.8	1.1	-0.3
O=C(O)c1ccc(NS(=O)(=O)Cc2ccccc2)cc1	.	-2.5	.	.
Cn1c(Cc2ccccc2)nnc1SCC(=O)c1cccs1	90.6	-24.1	57.2*	-6.7
Cc1oc(-c2ccccc2Cl)cc1-c1nn2c(-c3ccco3)nnc2s1	166.2	-4.3	57.8*	52.1*[fluorescence artefact?]
CSCC[C@@H](C(=O)O)N(C)C	.	2.4	.	.
c1ccc(-c2cn3c(n2)SCC3)cc1	103.2	3.8	-8.0	-0.9
COc1ccc(-n2nc(C(=O)NCc3ccco3)c3c4ccccc4n(C)c3c2=O)cc1	328.8*[fluorescence artefact?]	4.9	3.7	2.3
O=C(c1ccco1)N1CCN(C(=O)c2oc(=O)c3ccccc3c2-c2ccccc2)CC1	93.8	11.9	-3.2	-9.1
Clc1ccccc1-c1nnc2sc(-c3ccncc3)nn12	106.3	6.1	-7.5	-10.0
Cc1nc2sccn2c1-c1nc(-c2cc3ccccc3o2)cs1	89.9	-1.1	61.5*	27.6
C[C@H]1C[C@@H]2[C@@H]3CCC4=CC(=O)C=C[C@@]4(C)[C@@]3(F)[C@H](O)C[C@@]2(C)[C@]1(O)C(=O)COP(=O)(O)O	.	8.4	.	.
C[C@]12CC[C@@H]3c4ccc(O)cc4[C@@H](O)C[C@H]3[C@@H]1CC[C@@H]2O	530.4*	-18.3	-0.2	12.4
Cn1c(NC(=O)COc2ccccc2)cc(=O)n(C)c1=O	78.8	5.1	4.0	1.9
Cc1cc(C)c(C(=O)COc2cccnc2[N+](=O)[O-])cc1C	54.1	0.8	54.7*[fluorescence artefact?]	88.8*
CN(C)c1ccc(-c2nn3c(-c4ccccc4Cl)nnc3s2)cc1	94.3	-0.5	72.3*[fluorescence artefact?]	44.0
O=C(N/N=C/c1cccc(O)c1)c1ccncc1	.	-0.8	.	.
Cc1c(C(=O)OCC2CCCO2)[nH]c2c1C(=O)CC(c1ccco1)C2 (stereo unspecified)	65.0	-4.6	53.6*	50.4*[fluorescence artefact?]
SMILES	ERa SRC1 pot	Smad3 FoxH1 inh	ERa SRC1 inh	ERb SRC1 inh
Cc1cc(C(=O)OCC(=O)NC(=O)NC(C)(C)C)c(C)o1	118.5	3.7	-5.8	-10.2
Cc1cc2nc(-c3cccnc3SCC(=O)NCc3ccco3)[nH]c2cc1C	65.0	6.6	68.6*[fluorescence artefact?]	60.2*
Cc1ccc(-c2nnc(N3CCCCC3)c3ccccc23)cc1S(=O)(=O)NCC1CCCO1 (stereo unspecified)	83.9	3.3	-2.4	-1.4
Cc1ccc2c(c1)cc(CN(Cc1cccnc1)C(=O)NCc1ccccc1)c1nnnn12	113.6	1.6	-5.4	-11.1
Cc1ccc2nc(N3CCN(C)CC3)c(C#N)cc2c1	98.4	3.3	0.3	-10.3
Cc1nnc(NC(=O)CSc2nnc3scc(-c4ccc(C)c(C)c4)n23)s1	258.9*	0.2	-23.4	-15.2
Cc1ccc(OCc2nnc(SCC(=O)Nc3sc(C)c(C)c3C#N)n2C)cc1	249.7*	8.6	15.1	10.2
CCC(C)(C)n1nnnc1C(c1cc2cc(OC)ccc2[nH]c1=O)N1CCc2ccccc21 (stereo unspecified)	94.0	5.3	-1.0	3.4
CC(Oc1ccccc1)C(=O)Nc1ccc(S(=O)(=O)N2CCOCC2)cc1 (stereo unspecified)	113.4	1.4	-6.5	0.7
Cc1cc(C)cc(OCC(=O)Nc2ccc(N3CCCC3)cc2)c1	2.6	0.3	97.3*[fluorescence artefact?]	71.0*
O=C(O)c1cncc(C(=O)O)c1	.	-16.0	.	.
CNc1ccc(Br)cc(C(=O)/C=C/c2cccc(OC)c2OC)c1=O	73.3	10.9	42.2	54.9*[fluorescence artefact?]
Cc1oc2c(C)c(O)ccc2c(=O)c1-c1cnn(-c2ccccc2)c1	181.3	0.6	70.1*[fluorescence artefact?]	60.1*[fluorescence artefact?]
Cc1ccccc1C(=O)Nc1cccc(NC(=O)c2ccc(-c3ccc(Br)cc3)o2)c1	66.9	-0.5	78.7*[fluorescence artefact?]	43.7
COc1ccc(CNC(=O)C(c2ccc(C)o2)N(C(=O)c2csnn2)c2ccc(C(C)C)cc2)cc1 (stereo unspecified)	105.5	12.0	7.3	-0.2
O=C(NCc1ccc(F)cc1)c1cnn2ccccc12	105.9	4.4	-7.3	-6.5
CCn1cc([N+](=O)[O-])c(C(=O)N2N=C(c3ccc4ccccc4c3)CC2c2cc(Br)ccc2O)n1 (stereo unspecified)	103.9	3.5	41.1	51.0*[fluorescence artefact?]
CCOc1ccc2nc(Nc3nc4c(c(=O)[nH]3)CCC4)nc(C)c2c1	177.8	19.2	52.3*[fluorescence artefact?]	35.7
Cc1sc2nc(SCC(=O)Nc3c(C)n(C)n(-c4ccccc4)c3=O)n(C)c(=O)c2c1C	24.3	5.8	70.0*[fluorescence artefact?]	62.3*[fluorescence artefact?]
O=S(=O)(c1ccc(Oc2ccc(-c3nnco3)cc2)nc1)N1CCC(Cc2ccccc2)CC1	98.7	19.7	75.2*[fluorescence artefact?]	30.6
CCOC(=O)c1sc(NC(=O)C2CCCO2)c(C(=O)OCC)c1C (stereo unspecified)	73.1	-4.2	56.8*	49.3
N#Cc1c(SCC(N)=O)nsc1SCc1ccccc1Cl	104.6	4.6	10.9	98.9*[fluorescence artefact?]
COC(=O)c1ccc(-c2n[nH]c(=O)c3ccccc23)cc1	296.1*[fluorescence artefact?]	0.9	1.1	-1.9
Cc1cc(C)c2[nH]c(=O)c(C(c3nnnn3Cc3ccc4c(c3)OCO4)N3CCCCC3)cc2c1 (stereo unspecified)	100.1	-2.0	-6.8	-6.4
Cc1cc(C)cc(OCC(=O)NCCN2CCOCC2)c1	111.6	2.0	-9.5	85.2*[fluorescence artefact?]
SMILES	ERa SRC1 pot	Smad3 FoxH1 inh	ERa SRC1 inh	ERb SRC1 inh
COc1ccc(OC)c(NC(=O)Cc2nn(C)c(=O)c3ccccc23)c1	110.6	4.0	-47.9	-23.2
CCOC(=O)c1ccc(NC(=O)CSc2nc(C)cc(=O)[nH]2)cc1	24.4	0.3	89.6*	83.5*[fluorescence artefact?]
Cc1ccc(-c2nc(NC(=O)CSc3nnc4scc(-c5ccccc5)n34)ns2)cc1	203.2*[fluorescence artefact?]	-7.7	24.3	-4.5
C=CCN1C(c2ccccc2)=CS/C1=C(\C#N)c1nnc2n1CCCCC2	99.7	50.8*	0.6	5.4
Cc1ccccc1Nc1nnc(SCC(=O)NC(=O)NCc2ccco2)s1	102.4	4.5	75.1*	56.3*[fluorescence artefact?]
O=C1CCNc2cc3ccccc3cc21	21.3	9.6	82.2*[fluorescence artefact?]	78.4*[fluorescence artefact?]
CCc1nnc(NC(=O)CSc2nnc3scc(-c4ccc(C)cc4)n23)s1	106.3	-1.1	1.3	3.1
COCCNC(=O)C1CC(=O)N(c2ccc(F)c(Cl)c2)C1 (stereo unspecified)	104.5	-3.9	-4.5	4.5
O=C(Nc1ccc(N2CCCC2)cc1)c1ccc(Br)o1	58.4	-15.8	59.2*[fluorescence artefact?]	68.4*[fluorescence artefact?]
